Reference: PubChem BioAssay AID720650 (Broad Institute, 2013)
The source made the active and inactive calls. No rule for the calls is given here.

Test: C difficile toxins, biochemical counterscreen, UDPG substrate absence, confirmatory dose response (AID 720650)
Conditions: series mostly up to 19.5 µM

Row | Structure (SMILES) | AC50
1 | CC12CCC(=O)N1C(C(=O)OCc1c(Cl)cccc1Cl)CS2 (stereo not drawn) | inactive
2 | Cc1ccc(C(=O)Nc2ccc(N3CCCCC3)cc2)cc1 | inactive
3 | O=[N+]([O-])c1ccc(/C=C/c2ccc3ccccc3n2)cc1 | inactive
4 | COC(=O)c1ccc(OC(=O)c2ccc(OC)cc2)c(OC)c1 | inactive
5 | C[C@H](CO)N1C[C@H](C)[C@@H](CN(C)C(=O)Nc2ccc(C(F)(F)F)cc2)Oc2ccc(NC(=O)C3CCCCC3)cc2C1=O | inactive
6 | COc1cccc2cc(/C(C)=N/NC(=O)c3ccco3)oc12 | inactive
7 | CC(Oc1ccc(Cl)cc1Cl)C(=O)Nc1ccc(O)cc1 (stereo not drawn) | 12.9 µM (active)
8 | CCOC(=O)C1=C(C)Nc2nnnn2C1c1ccc(OC)c(Br)c1 (stereo not drawn) | > 39 µM (inactive)
9 | COc1ccc(NC(=O)c2cc(S(=O)(=O)N3CCc4ccccc43)cn2C)cc1OC | inactive
10 | COc1ccccc1C1NC(=O)NC(C)=C1C(=O)OC1CCCCC1 (stereo not drawn) | inactive
11 | COCC(=O)N1CC[C@@H]2[C@@H](CO)N(C)c3ccc(-c4ccccc4)cc3[C@@H]21 | 3.88 µM (active)
12 | CC1CCC/C(=C\c2ccc(O)cc2)C1=O (stereo not drawn) | 7.48 µM (active)
13 | Cc1ccc(/C=C/c2onc(C)c2S(=O)(=O)N2CCC(C(=O)N3CCN(C)CC3)CC2)cc1 | inactive
14 | CNC(=O)N(O)C1N(/N=C/c2cccs2)C(=S)SC1(C)C (stereo not drawn) | > 39 µM (inactive)
15 | CC(C)C12NC(=O)NC(=O)N1CCS2 (stereo not drawn) | inactive
16 | COc1ccc(CNC(=O)C2CCN(S(=O)(=O)c3c(C)noc3/C=C/N(C)C)CC2)cc1 | inactive
17 | O=C(c1ccc(N2CCOCC2)c([N+](=O)[O-])c1)N1CCN(c2ccccc2F)CC1 | > 39 µM (inactive)
18 | COc1ccc(/C=N/n2c(-c3cc(C)[nH]n3)n[nH]c2=S)cc1OC | > 39 µM (inactive)
19 | O=C(Cc1ccccn1)c1ccncc1 | inactive

Row | Structure (SMILES) | AC50
20 | COc1cc(N=Nc2c(C)n(C)n(-c3ccccc3)c2=O)ccc1N | inactive
21 | CCCC(=O)Nc1sc2c(c1C(=O)Nc1ccccn1)CCCC2 | inactive
22 | Cc1nn(C)cc1-c1n[nH]c(=S)n1-c1ccc(F)cc1 | inactive
23 | Nc1nnn(CC(=O)N/N=C/c2ccc(O)cc2)n1 | 16.5 µM (active)
24 | CCN(CC)CCNC(=O)C1CCN(S(=O)(=O)c2c(C)noc2/C=C/c2ccccc2F)CC1 | inactive
25 | CC1C(=O)C(C)C(c2ccc([N+](=O)[O-])cc2)NC1c1ccc([N+](=O)[O-])cc1 (stereo not drawn) | inactive
26 | COc1cccc(C(=O)Nc2ccc3c(c2)C(=O)N(C)[C@@H]2CC[C@H](CC(=O)NCCCN4CCOCC4)O[C@@H]2CO3)c1 | inactive
27 | O=C(CCC(=O)N1CCSc2ccccc21)Nc1cccc(F)c1 | inactive
28 | CC(C)CC(=O)N1CCN(Cc2ccc(Br)cc2)CC1 | inactive
29 | O=[N+]([O-])c1ccc(S(=O)(=O)Nc2nc(-c3ccccc3)cs2)cc1 | inactive
30 | COc1cccc(C(=O)OCC(=O)Nc2cc(C)on2)c1OC | inactive
31 | C[C@@H]1CN([C@H](C)CO)S(=O)(=O)c2ccc(-c3ccncc3)cc2O[C@@H]1CN(C)Cc1ccc(Oc2ccccc2)cc1 | inactive
32 | Cc1ccc(CN2C(=O)CN=C(c3ccccc3)c3ccccc32)cc1 | inactive
33 | COc1cc(/C=N/N2C(=O)C3C4C=CC(CC4)C3C2=O)ccc1O (stereo not drawn) | inactive
34 | Cc1ccc(CSc2nc3nc(C)cc(C)c3c(=O)[nH]2)cc1 | inactive
35 | O=C(c1ccccc1F)N1CCN(c2ccc([N+](=O)[O-])c3cccnc23)CC1 | inactive
36 | Oc1ccc(-c2cn3ccccc3n2)cc1 | 4.42 µM (active)
37 | CCN(C(=O)CN1C(=O)NC2(CCC(C)CC2)C1=O)C1CCCCC1 (stereo not drawn) | inactive
38 | FC(F)(F)c1cc(CCN2CCNC[C@H]2Cc2cccc3ccccc23)cc(C(F)(F)F)c1 | 19.9 µM (active)
